Hit rate of the full screen: of about 310,000 compounds, about 1,000 (0.32%) were called active. Not all results are given here. Potency and affinity values are given separately. Values without a mark were called inactive. How the calls were made is not given here.

A word on the inhibition: it is the change of the read-out against control, counted positive when it falls.

The assay can be described thus: Inhibition of PhoP regulon, Salmonella typhi GFP reporter cells, confirmation, 4 h (AID 1850).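 Further: 0% = induced wells with vehicle and 100% = uninduced wells.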 Particulars: Salmonella Typhi PhoP-promoter GFP reporter, fluorescence, at 50 µM, stronger effect = higher value.
In the case of `CC1(C)CC(=O)C2=C(C1)OC(N)=C(C#N)C21C(=O)N2CCCc3cccc1c32` (stereo unspecified), the inhibition was -2.22%.
In the case of `CN(C(=O)COC(=O)c1ccc2[nH]c3c(c2c1)CCCC3)C1CCS(=O)(=O)C1` (stereo unspecified) it was -8.01%.
In the case of `Cc1ccc(OCCCCN2CCC(C)CC2)cc1` it was 15.9%; in that of `COc1cc(CNC(C)(C)CO)cc(Br)c1OCc1ccc(Cl)cc1Cl`, 0.08%; in that of `CCOc1cc(CNCCO)cc(Br)c1OCc1ccc(Cl)cc1Cl`, 8.42%.
Regarding `CCOc1cc(CNCCc2ccc(S(N)(=O)=O)cc2)cc(Cl)c1OCc1ccccc1`, the inhibition is 13%.
In the case of `COc1cc(CNCc2ccccc2)cc(Cl)c1OC` it was 4%; in that of `CC(C)c1ccc(Nc2c([N+](=O)[O-])c(=O)n(C)c3ccccc23)cc1`, 2.08%; in that of `Cc1ccc2nsnc2c1S(=O)(=O)NCc1ccncc1`, -2.24%.
In the case of `Cc1onc(-c2ccccc2)c1-c1nnc(-c2ccccc2C(F)(F)F)o1` it was 0.63%; in that of `C=CCN(c1nc(C)cc(OC)n1)S(=O)(=O)c1ccc(C)cc1`, 0.2%.
In the case of `CC(C)(C)c1nnc(NC(=O)c2cccs2)s1` it was 10.7%.
`CN1CCN(c2ccc(C(F)(F)F)cc2N)CC1`: the inhibition was 2.28%.
With `Cc1nc2cc(C(F)(F)F)ccc2n1C` the figure was 1.93%; with `O=C(Nc1ccccc1C(=O)Nc1ccccn1)c1cc(F)c(F)cc1Cl`, -1.17%; with `Cc1ccc[n+](-c2nc3ccccc3nc2[N-]S(=O)(=O)c2ccccc2)c1`, -11.4%.
In the case of `O=C(/C=C/c1ccc2c(c1)OCO2)c1cccnc1` it was 0.98%; in that of `O=C(Cn1nc(C(F)(F)F)c2c1CCC2)Nc1ccccc1C(F)(F)F`, -9.91%; in that of `CC1CCC(C(C)C)C(OC(=O)C[n+]2cc(-c3ccc(Cl)cc3)n3c2CCCCC3)C1` (stereo unspecified), 10.8%.
Regarding `COc1ccc(-c2c[n+](CC(=O)OC3CC(C)CCC3C(C)C)c3n2CCC3)cc1` (stereo unspecified), the inhibition is 1.91%.
In the case of `Cn1c(NC(=O)C[n+]2cc(-c3ccc(Cl)cc3)n3c2CCC3)cc(=O)n(C)c1=O` it was 11.1%.
In the case of `O=C(C[n+]1cc(-c2ccc(Cl)cc2)n2c1CCCCC2)c1ccccc1` it was 1.54%.
In the case of `CCc1ccc(Nc2nnc(SCc3cc(=O)n4ccsc4n3)s2)cc1` it was -7.77%; in that of `CCCCNCCCOc1cccc(Cl)c1`, 2.53%; in that of `CCCCNCCCOc1cc(Cl)ccc1Cl`, 6.78%.
For the compound `O=C(NCCO)c1cccc(Cl)c1`, the inhibition was -3.96%.
In the case of `O=C1CCC([N+](=O)[O-])C(c2cc3c(cc2Cl)OCO3)N1` (stereo unspecified) it was 3.32%; in that of `COC(=O)c1cc(C(=O)c2ccc(Cl)cc2)n2c(=O)/c(=C\N(C)C)sc12`, 4.66%; in that of `O/N=C/c1ccc(OCc2ccccc2)c(Br)c1`, 17.4%.
In the case of `O/N=C/c1ccc(OCc2ccccc2F)c(Cl)c1` it was -2.37%.
For `Cc1cc(C)cc(NC(=O)CSc2nc3ccccc3nc2N2CCCC2)c1`, the inhibition is 11.5%.
In the case of `CNCCc1c[nH]c2ccccc12`, the inhibition is 10.1%.
For the compound `CN(C)CCCNc1c2c(nc3ccccc13)CCC2`, the inhibition is 5.26%.
In the case of `CN(C)CCCNc1nc(-c2ccccc2)nc2ccccc12` it was -2.17%.
In the case of `OCCNc1c2ccccc2nc2ccccc12` it was 11.8%; in that of `Fc1cccc(NCCc2c[nH]c3ccccc23)n1`, 3.37%; in that of `OCCNc1c2c(nc3ccccc13)CCCC2`, -3.18%.
Regarding `N#CCCN(C(=O)COC(=O)c1ccc(CNS(=O)(=O)c2ccc(F)c(Cl)c2)cc1)c1ccc(F)cc1`, the inhibition is -2.96%.
With `Cc1ccc(CNC(=O)C2CCCN(c3nn4c(=O)cc(C)nc4s3)C2)cc1` (stereo unspecified) the figure was -0.07%; with `CCC1=C2CC[C@H]3C(=O)N(C)C(=O)[C@H]3[C@H]2[C@@]2(Cc3ccccc3)C(=NCC(=O)OC)OC(=O)N2C1=O`, -11.3%; with `CC(Sc1nnc(-c2ccccc2Br)o1)C(=O)N1CCOCC1` (stereo unspecified), 0.36%.
In the case of `O=C(NCC1CCCO1)c1cccc(NC(=O)c2ccc(Br)cc2)c1` (stereo unspecified) it was -6.91%; in that of `CC(C)c1ccc(NC(=O)CSc2nc3ccsc3c(=O)n2Cc2ccc(C(=O)O)cc2)cc1`, -12%; in that of `COC(=O)CC1=C(C(=O)OC)C(c2ccc3c(c2Cl)OCO3)C(C#N)=C(N)O1` (stereo unspecified), -2.85%.
With `CCC(=C(c1ccc(OC)cc1)c1ccc(OC)cc1)c1cn(CC(O)CN(CCO)CCO)c2ccccc12` (stereo unspecified) the figure was 1.98%.
Regarding `COc1ccccc1-n1c(SCC(=O)Nc2ccc(F)cc2)nc2c(c1=O)SCC2`, the inhibition is 4.39%.
In the case of `C=CCn1c2ccccc2n2nc(C)c(=O)nc12` it was 5.77%.
With `COc1ccc(/C=C/C(=O)NCCCc2ccccc2)cc1` the figure was 2.3%; with `COc1ccc(NC(=O)Cc2ccccc2)cc1`, -3.71%; with `CCNC(=S)N1CCNC(=O)C1CC(=O)OC` (stereo unspecified), -0.49%.
In the case of `CCCSC(=S)NC1CCS(=O)(=O)C1` (stereo unspecified) it was 14.2%; in that of `C=CCSC(=S)NC1CCS(=O)(=O)C1` (stereo unspecified), 4.24%; in that of `COCCSc1nnc(NC(=O)C2CCCO2)s1` (stereo unspecified), -16.4%.
In the case of `CC(=O)NC(c1ccc(C)cc1)c1cc(Cl)c2cccnc2c1O` (stereo unspecified), the inhibition was -5%.
Take `CN1CCN(C(c2cccnc2)c2ccc3cccnc3c2O)CC1` (stereo unspecified): the inhibition was 4.05%.
In the case of `CCN1CCN(C(c2ccc(C(F)(F)F)cc2)c2ccc3cccnc3c2O)CC1` (stereo unspecified) it was -8.31%; in that of `Oc1c(C(c2ccc(Cl)cc2)N2CCCC2)cc(Cl)c2cccnc12` (stereo unspecified), -16.5%; in that of `Oc1c(C(c2ccccn2)N2CCC(Cc3ccccc3)CC2)cc(Cl)c2cccnc12` (stereo unspecified), -1.4%.
With `CN1CCN(C(c2ccc(C(F)(F)F)cc2)c2cc(Cl)c3cccnc3c2O)CC1` (stereo unspecified) the figure was 2.9%.
In the case of `CN1CCN(C(c2ccccn2)c2cc(Cl)c3cccnc3c2O)CC1` (stereo unspecified) it was -16.9%.
Consider `Oc1c(C(c2ccccn2)N2CCCCC2)cc(Cl)c2cccnc12` (stereo unspecified), for which the inhibition was 20.3%.
With `CCOCCOC(=O)c1ccc(-n2cncn2)nc1` the figure was 19.6%; with `Cn1c(NC(=O)CC2CCCCC2)cc(=O)n(C)c1=O`, -13.1%.
With `C/C(=N\Nc1nc2ccccc2[nH]1)c1ccc2c(c1)OCCO2` the figure was 11.8%; with `COc1ccc(Br)cc1C(=O)NC(=S)Nc1c(C)n(C)n(-c2ccccc2)c1=O`, 14.4%.
With `CC1(c2ccccc2)NC(=O)N(CC(=O)NCCC2=CCCCC2)C1=O` (stereo unspecified) the figure was 0.28%.
`CCC[C@@H](CNC)NC[C@H](Cc1ccccc1)NCCCCc1ccccc1`: the inhibition is 3.99%.
In the case of `CNC[C@H](CC1CCCCC1)NC[C@H](NCCC1CCCC1)[C@H](C)O` it was 22.8%; in that of `CCC[C@@H](CN[C@@H](CNC)C(C)C)NCCCCc1ccccc1`, 16.7%; in that of `O=C(CC12CC3CC(CC(C3)C1)C2)NC(Cc1ccccc1)C(=O)O` (stereo unspecified), -9.42%.
With `CNC[C@H](CC1CCCCC1)NC[C@H](CO)NCC1(c2ccccc2)CC1` the figure was -8.16%; with `CNC[C@H](CC1CCCCC1)NC[C@H](CO)NCCc1cccc(C(F)(F)F)c1`, 10.8%; with `CC(C)n1nc(C(=O)OCC(=O)N(C)C2CCS(=O)(=O)C2)c2ccccc2c1=O` (stereo unspecified), -1.06%.
`COCCn1c(SCc2cccc(F)c2)nc2cc(C(=O)OC)ccc2c1=O`: the inhibition was 6.64%.
With `O=C(c1cc(-c2cccc(O)c2)on1)N1CCCCCC1` the figure was 14.9%; with `CN(C)S(=O)(=O)c1cccc(NC(=O)COc2ccc(C(=O)c3ccccc3)cc2)c1`, -35.4%; with `COc1ccc(CCn2c(-n3nc(C)cc3C)nc3c2c(=O)[nH]c(=O)n3C)cc1`, 0.46%.
With `O=C(NCC(=O)N1CCCCC1)c1ccc(Br)o1` the figure was 20.3%; with `N#C/C(=N\Nc1ccc(S(=O)(=O)N2CCOCC2)cc1)C(N)=S`, 6.96%; with `O=C(Nc1ccc(SC(F)F)cc1)C1CC(=O)N(Cc2ccccc2)C1` (stereo unspecified), 17.5%.
With `OCC1(Cc2ccc(Cl)cc2)CCN(Cc2ccc(F)c(F)c2)CC1` the figure was 1.77%.
As to `CCn1c(=O)n(CC)c2cc(NC(=O)c3ccccc3Cl)ccc21`, the inhibition is -4.48%.
With `C/C(CC(=O)Nc1ccc2c(c1)OCO2)=N\NC(=O)OC(C)(C)C` the figure was 1.68%; with `Cc1ccc(C(=O)Nc2cccc(NC(=O)c3cccs3)c2)c(C)c1`, -6.14%; with `Cc1cc(C)c(S(=O)(=O)NCCCn2ccnc2)c(C)c1`, -3.5%.
With `CCCCC[n+]1cccc2c3ccccc3ccc21` the figure was 0.18%; with `CCCCCCCCCCCCCCCC[n+]1cccc2ccccc21`, -4.68%; with `O=C(C[n+]1cc(-c2ccccc2)n2c1CCC2)N1c2ccccc2Sc2ccccc21`, 13.9%.
Take `COc1ccc(-c2c[n+](CC(=O)N3c4ccccc4Sc4ccccc43)c3n2CCC3)cc1`: the inhibition was 18.6%.
With `Cc1ccc(-c2c[n+](CC(=O)N3c4ccccc4Sc4ccccc43)c3n2CCC3)cc1` the figure was 6.09%; with `O=C(C[n+]1cc(-c2ccc(F)cc2)n2c1CCC2)N1c2ccccc2Sc2ccccc21`, -2.79%.
With `CC/C(=N\NC(=O)c1ccncc1)C12CC3CC(CC(C3)C1)C2` the figure was 8.69%.
In the case of `CCOC(=O)N1CCC(=NNC(=O)COc2ccc(C#N)cc2)CC1` it was -4.18%; in that of `COc1ccc(OC)c(CCNC(=O)c2sc3nc4n(c(=O)c3c2C)CCC4)c1`, 4.26%; in that of `Cc1occc1C(=O)N/N=C/c1ccc(Br)s1`, 1.4%.
As for `Cc1ccc(/C=N/NC(=O)c2ccoc2C)s1`, the inhibition was 0.98%.

The record behind these values is PubChem BioAssay AID1850 (Southern Research Specialized Biocontainment Screening …, 2009).
